We go through eight compounds from PubChem BioAssay (NCI).

Some test systems named below: SR leukemia; RPMI-8226 leukemia; OVCAR-8 ovarian; OVCAR-5 ovarian; OVCAR-4 ovarian; SK-OV-3 ovarian; IGROV1 ovarian; OVCAR-3 ovarian; HS 578T breast; NCI/ADR-RES ovarian; T-47D breast; BT-549 breast; SW-620 colon; MCF7 breast; HCT-116 colon; HCC-2998 colon; KM12 colon; MDA-MB-468 breast; MDA-MB-435 melanoma.
What all share (test): NCI-60 one-dose screen, 48 h (100 = growth as untreated, 0 = no growth, -100 = all killed)
What all share (settings): 10 µM unless noted

Compounds without any hit were thinned out: in the full panel of roughly 83,000, 20% have a hit.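 In brief: 96-well plates, 48 h treatment, single concentration, percent growth endpoint.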 A number with no mark means an inactive call. Activity calls are given as the source filed them. How the source made its calls: active means growth percent below 10; inactive means the rest.

Turning to `O=C1NC(=O)/C(=C/c2ccccc2OCc2cc3ccccc3nc2Cl)S1`, the growth in the test with SR leukemia is 105%; in the test on RPMI-8226 leukemia, 93.7%; in the test on OVCAR-8 ovarian, 68.4%; with OVCAR-5 ovarian it was 112%; in the test on OVCAR-4 ovarian it was 88.2%; in the test with SK-OV-3 ovarian, 81.7%. Moreover, the growth with IGROV1 ovarian is 91.5%; with OVCAR-3 ovarian, 71.7%; in the test with HS 578T breast, 28.8%; in the test on NCI/ADR-RES ovarian it was 87.6%; with T-47D breast it was 75.3%; with BT-549 breast it was 78.7%. Further, the growth in the test with SW-620 colon was 109%; in the test on MCF7 breast it was 74.3%; in the test on HCT-116 colon, 108%; in the test with HCC-2998 colon it was 114%; with KM12 colon it was 85.2%; with MDA-MB-468 breast, 80.6%.
`COc1c(F)ccc(C(=O)Nc2ccc3nc(NC(=O)C4CCCN(S(=O)(=O)c5ccc(Br)c(F)c5)C4)sc3c2)c1F` (stereo not drawn): the growth with SR leukemia was 47.2%; in the test with RPMI-8226 leukemia, 52%; with OVCAR-8 ovarian, 98.1%; in the test with OVCAR-5 ovarian, 102%; with OVCAR-4 ovarian, 75.4%; in the test on SK-OV-3 ovarian, 102%. Also, the growth is 82.2% in the test on IGROV1 ovarian; 96.8% in the test on OVCAR-3 ovarian; 72.8% in the test with HS 578T breast; 83.4% in the test on NCI/ADR-RES ovarian; 67.5% with T-47D breast; 77% with BT-549 breast. Besides, the growth is 92.3% in the test on MDA-MB-435 melanoma; 96.5% in the test with SW-620 colon; 62.7% with HCT-116 colon; 109% in the test on HCC-2998 colon; 79.2% in the test with KM12 colon; 92% in the test on MDA-MB-468 breast.
Regarding `COc1ccc(-c2ccc(SCC(=O)Nc3ccc(S(N)(=O)=O)cc3Br)nn2)cc1`, the growth in the test on SR leukemia was 92.7%; with RPMI-8226 leukemia it was 85.8%; in the test on OVCAR-8 ovarian, 48.7%; with OVCAR-5 ovarian, 99.6%; in the test with OVCAR-4 ovarian, 38%; in the test on SK-OV-3 ovarian it was 62.3%. The growth was 105% with IGROV1 ovarian; 98.3% in the test on OVCAR-3 ovarian; 44.8% with HS 578T breast; 95.3% in the test on NCI/ADR-RES ovarian; 76.9% in the test on T-47D breast; 49.3% in the test with BT-549 breast. The growth was 108% in the test on MDA-MB-435 melanoma; 91.3% in the test with SW-620 colon; 79.4% with HCT-116 colon; 99.3% in the test on HCC-2998 colon; 88.7% in the test on KM12 colon; 86.9% in the test with MDA-MB-468 breast.
Consider `CCCCCCCCc1ccc(S(=O)(=O)Nc2ccc(CC)cc2C(=O)O)cc1`, for which the growth in the test on SR leukemia is 96.7%; in the test on RPMI-8226 leukemia, 71.1%; with OVCAR-8 ovarian it was 95.1%; in the test on OVCAR-5 ovarian, 117%; in the test on OVCAR-4 ovarian, 96%; in the test on SK-OV-3 ovarian it was 106%. Moreover, the growth is 97.4% in the test with IGROV1 ovarian; 113% with OVCAR-3 ovarian; 103% in the test with HS 578T breast; 96% with NCI/ADR-RES ovarian; 76.6% with T-47D breast; 108% in the test on BT-549 breast. The growth with SW-620 colon is 103%; in the test with MCF7 breast it was 86%; in the test with HCT-116 colon it was 87.7%; with HCC-2998 colon, 113%; in the test with KM12 colon, 97.7%; in the test with MDA-MB-468 breast, 82.2%.
As for `Cc1cccc(Nc2nc3ccccc3nc2/C=C/c2ccc(F)cc2)c1`, the growth was 87.2% in the test with SR leukemia; 91.8% in the test with RPMI-8226 leukemia; 85.1% with OVCAR-8 ovarian; 101% in the test with OVCAR-5 ovarian; 88.9% in the test on OVCAR-4 ovarian; 105% in the test with SK-OV-3 ovarian. Also, the growth was 75.3% in the test with IGROV1 ovarian; 108% in the test with OVCAR-3 ovarian; 83.8% in the test with HS 578T breast; 91.1% in the test on NCI/ADR-RES ovarian; 78.9% in the test on T-47D breast; 99.2% in the test on BT-549 breast. The growth in the test on SW-620 colon is 88.2%; in the test with MCF7 breast, 60.9%; in the test on HCT-116 colon it was 81%; in the test on HCC-2998 colon it was 94.2%; with KM12 colon, 96.5%; in the test with MDA-MB-468 breast, 90%.
Consider `CCOC(=O)C1=C(N)N(c2ccccc2)C2=C(C(=O)CC(C)(C)C2)C1c1ccc(N2CCOCC2)cc1` (stereo not drawn), for which the growth is 83.8% in the test on SR leukemia; 96.2% with RPMI-8226 leukemia; 97.1% in the test with OVCAR-8 ovarian; 101% in the test on OVCAR-5 ovarian; 101% in the test on OVCAR-4 ovarian; 102% in the test with SK-OV-3 ovarian. Moreover, the growth in the test on IGROV1 ovarian was 108%; in the test with OVCAR-3 ovarian, 113%; in the test with HS 578T breast it was 95.1%; in the test with NCI/ADR-RES ovarian it was 100%; with T-47D breast, 93.7%; in the test on BT-549 breast, 103%. Further, the growth was 101% in the test on SW-620 colon; 90.7% with MCF7 breast; 99.1% in the test with HCT-116 colon; 108% in the test on HCC-2998 colon; 105% with KM12 colon; 89.6% in the test on MDA-MB-468 breast.
Regarding `CC12CC[C@@H]3[C@]4(C)COC(c5cn[nH]c5-c5ccc(Br)cc5)O[C@@H]4CC[C@@]3(C)[C@@H]1CC(C1=CCOC1=O)O2` (stereo partly drawn), the growth in the test with SR leukemia was 40.6%; in the test on RPMI-8226 leukemia, 24.9%; in the test on OVCAR-8 ovarian it was 62.6%; with OVCAR-5 ovarian, 81.5%; with OVCAR-4 ovarian, 36.1%; in the test on SK-OV-3 ovarian, 73.5%. The growth was 50.3% in the test with IGROV1 ovarian; 56% with OVCAR-3 ovarian; 55.6% in the test with HS 578T breast; 51.9% in the test on NCI/ADR-RES ovarian; 16.3% with T-47D breast; 21.7% in the test on BT-549 breast. The growth is 51.8% in the test on MDA-MB-435 melanoma; 62.1% in the test on SW-620 colon; 23.4% in the test on HCT-116 colon; 55.8% in the test with HCC-2998 colon; 39% in the test with KM12 colon; 9.94% (active) with MDA-MB-468 breast.
With `C=C1CC[C@@H]2[C@]3(C)COC(c4cn[nH]c4-c4ccc(Br)cc4)O[C@@H]3CC[C@@]2(C)[C@@H]1C/C=C1/C(=O)OCC1O` (stereo partly drawn), the growth in the test with SR leukemia was 3.62% (active); with RPMI-8226 leukemia, 3.94% (active); in the test with OVCAR-8 ovarian, -9.48% (active); with OVCAR-5 ovarian, -75.9% (active); with OVCAR-4 ovarian, 8.76% (active); with SK-OV-3 ovarian it was -31.8% (active). Further, the growth in the test on IGROV1 ovarian is -44.9% (active); in the test on OVCAR-3 ovarian it was -78.9% (active); with HS 578T breast, 19.1%; in the test with NCI/ADR-RES ovarian, -40% (active); in the test with T-47D breast, 12.2%; with BT-549 breast, -96.6% (active). In addition, the growth in the test with SW-620 colon is -70.5% (active); in the test on HCT-116 colon, -93.5% (active); in the test on HCC-2998 colon, -98% (active); with KM12 colon, -64.3% (active); with MDA-MB-468 breast it was -85.9% (active).
